From PubChem BioAssay
Results filed as inconclusive are left out. The source made the active and inactive calls. Cut-off read from the data, not from the text of the source, unless noted: active = response above about 15%; inactive = the rest.

Columns and labels:
[1] = yeast TOR pathway RPL19A-GFP modulators, primary screen, cell-based, S. cerevisiae, multiplex flow cytometry (AID 1862; in the data active = percent of DMSO control GFP below about 86%;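 note: lower values mimic rapamycin by blocking the RPL19A rise seen in DMSO cells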); conditions: S. cerevisiae RPL19A-GFP strain, flow cytometry fluorescence, 3 h; at 10 µM; stronger effect = lower value
[2] = modulators of MEP2-GFP levels in yeast, primary screen, S. cerevisiae, multiplex flow cytometry (AID 1867;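 active = GFP response, as percent of the DMSO control, above the screen-wide mean plus 3 SD, about 139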;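 note: median GFP channel fluorescence of barcode-gated MEP2-GFP cells measured by flow cytometry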); conditions: S. cerevisiae MEP2-GFP strain, 3 h, at 10 µM, stronger effect = higher value, 100% means same as DMSO wells
[3] = modulators of CIT2-GFP expression in yeast, primary screen, S. cerevisiae, GFP fusion, multiplex flow cytometry (AID 1870;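 active = percent response above a set limit, the screen-wide mean plus 3 SD, cut at about 130% in these data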;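 note: barcoded CIT2-GFP strain pooled with four other GFP strains with rapamycin as positive control; median GFP fluorescence per well over plate mean of DMSO wells so 100% = DMSO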); conditions: 3 h, at 10 µM, stronger effect = higher value
[4] = modulators of LAP4-GFP expression in yeast, primary screen, S. cerevisiae, multiplex flow cytometry (AID 1873;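 active = GFP signal, as percent of the solvent control, above the screen mean plus 3 SD, about 149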); conditions: 3 h, at 10 µM, stronger effect = higher value
[5] = modulators of AGP1-GFP expression in yeast TOR pathway, primary screen, cell-based, multiplex flow cytometry, S. cerevisiae (AID 1887;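 active = GFP signal above the screen-wide mean plus 3 SD, that is over about 124.5% of the solvent control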;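 note: AGP1-GFP fusion strain of S. cerevisiae within a five-strain barcoded multiplex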); conditions: 3 h, at 10 µM, stronger effect = higher value
[6] = inhibitors of CD8+ T cell-vesicle binding, pilot screen, LFA-1/ICAM-1 modulator project, MLPCN validation set, flow cytometry (AID 2523;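 active = response below a set limit, under 55% cells CD8-positive and vesicle-bound, and CD8 cells' 90th-percentile brightness under 279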;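 for vesicle binding response: mean PE anti-B7-1 fluorescence of CD8+ cells relative to row control; 100% = QL9-loaded vesicles with DMSO vehicle in the same plate row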); conditions: 2C mouse CD8+ T cells, at 7 µM, stronger effect = lower value; double positive events: measured here: CD8+/vesicle+ event percentage
[7] = target: Integrin beta-1 (Homo sapiens) + Integrin alpha-4 (Homo sapiens) (UniProt P13612+P05556); assay: inhibition of HUTS-21 binding to VLA-4, pilot screen, VLA-4 allosteric modulator project, U937 cells, HUTS-21 mAb, flow cytometry, validation set (AID 2674;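 active = inhibition above 50%, about 3 SD of the validation set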;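 note: antibody binding induced by the VLA-4 ligand LDV present at three times its Kd; 0% = LDV ligand with antibody and no compound and 100% = antibody without LDV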); conditions: HUTS-21 LIBS mAb binding, at 6.7 µM, stronger effect = higher value, binding induced by LDV ligand
[8] = superoxide lowering in aged yeast cells, pilot screen, validation compound set (AID 2706;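 active = superoxide response below 65% of plate, a cut near 3 SD across the whole screen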;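 note: yeast exposed to compound for one week at 30 degrees C before staining; 100% = mean of all compound wells on the same plate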); conditions: S. cerevisiae aging, superoxide DHE fluorescence; at 10 µM; stronger effect = lower value
[9] = target: Beta-adrenergic receptor kinase 1 (Homo sapiens) (UniProt P25098); assay: GRK2 binders displacing RNA aptamer, biochemical, validation, human GRK2, bead flow cytometry (AID 488806;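 active = aptamer binding inhibition above 30%, about 3 SD of noise from non-fluorescent compounds; inactive = inhibition at or below 30%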); conditions: bead-bound GRK2, FAM-aptamer displacement, at 10 µM, stronger effect = higher value
[10] = target: Beta-2 adrenergic receptor (Homo sapiens) (UniProt P07550); assay: beta2AR agonists driving receptor internalization, pilot screen, cell-based, FAP fluorogen, flow cytometry, validation set (AID 504459;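 active = percent response above 42, roughly 3 SD of non-fluorescent test compounds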;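 note: agonist-driven loss of surface beta2AR via internalization measured by FAP dye flow cytometry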); conditions: Am2.2-beta2AR cells, FAP surface receptor flow cytometry; at 10 µM; stronger effect = higher value
[11] = target: AP-2 complex subunit beta (Homo sapiens) (UniProt P63010); assay: inhibitors of arrestin peptide binding to AP2, pilot screen, biochemical, validation set, GST-AP2 beads, flow cytometry (AID 504541;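 active = inhibition above 54%, about 3 SD of non-fluorescent compounds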;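 note: AP2 carries R879A mutation and is captured from E. coli lysate; bead-bound FITC arrestin peptide fluorescence measuring arrestin peptide binding to AP2; 0% = DMSO wells and 100% = excess unlabeled arrestin peptide control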); conditions: FITC arrestin peptide, at 10 µM, stronger effect = higher value, AP2 beta2 appendage fragment, R879A mutant
[12] = yeast V-ATPase proton transport modulators, S. cerevisiae, pHLuorin, HTS validation (AID 504600);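 note: plate controls were DMSO for no effect and reference compound for full effect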; conditions: S. cerevisiae pHLuorin cytosolic pH, at 10 µM, stronger effect = higher value
[13] = test system: anti-desmoglein-3 scFv antibody binding to human DSG3; assay: inhibitors of anti-DSG3 scFv binding to DSG3, pilot screen, biochemical, validation compound set, bead-based, flow cytometry (AID 588368;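 active = binding below the plate cutoff, the plate median minus 3 SD, with a reading above zero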;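 note: signal is the median channel fluorescence of bead-bound GFP antibody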); conditions: Protein G beads, DSG3-Fc, scFv-GFP binding, at 10 µM, stronger effect = lower value
[14] = inhibitors of fungal efflux pumps CDR1, CDR2, MDR1, pilot screen, validation compound set, multiplex, phenotypic (AID 588506;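 active = efflux inhibition above 0.42, the validation set average plus 4 SD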;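 note: Nile Red retained in cells so higher fluorescence means more efflux inhibition; 0 = negative control wells and 1 = enniatin B 25 µM full block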); conditions: S. cerevisiae pump-expressing triplex, Nile Red efflux flow cytometry; at 10 µM; stronger effect = higher value; the pumps come from Candida albicans
[15] = target: ATP-binding cassette sub-family B member 6 (Homo sapiens) (UniProt Q9NP58); assay: ABCB6 transporter inhibitors, pilot screen, K562-ABCB6 cells, flow cytometry, validation set (AID 588550;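 active = inhibition above the screen-wide mean plus 3 SD, about 51%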;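 note: 0% = DMSO wells and 100% = benzethonium chloride 70 µM positive control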); conditions: K562-ABCB6 porphyrin accumulation, 1 h, at 10 µM, stronger effect = higher value
[16] = promoters of myeloid differentiation in arrested cells, primary screen, cell-based, GFP/MAC1 double positive, flow cytometry, validation set (AID 588685;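 active = differentiation response of at least 50%, scaled between solvent and reference control, from cells with both markers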;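 note: compound exposure lasts four days before antibody staining and flow analysis; 0% = DMSO wells and 100% = 5 µM fulvestrant positive control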); conditions: ER-HoxA9 marrow cells, stronger effect = higher value, normalized: vehicle 0, fulvestrant 100

Beta-2 adrenergic receptor (Homo sapiens), sequence (P07550 whole entry, looked up): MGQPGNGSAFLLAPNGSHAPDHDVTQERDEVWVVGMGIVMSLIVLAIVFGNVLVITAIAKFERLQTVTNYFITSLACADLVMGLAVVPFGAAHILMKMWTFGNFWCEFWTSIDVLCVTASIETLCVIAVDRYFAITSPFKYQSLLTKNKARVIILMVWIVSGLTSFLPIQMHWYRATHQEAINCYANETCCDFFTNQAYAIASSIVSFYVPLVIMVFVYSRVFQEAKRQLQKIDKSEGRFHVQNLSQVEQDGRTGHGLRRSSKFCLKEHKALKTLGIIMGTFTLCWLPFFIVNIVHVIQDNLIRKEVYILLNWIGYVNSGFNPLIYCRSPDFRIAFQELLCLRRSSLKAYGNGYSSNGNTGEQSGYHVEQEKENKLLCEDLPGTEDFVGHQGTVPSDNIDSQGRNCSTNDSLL
AP-2 complex subunit beta (Homo sapiens), sequence (P63010 whole entry, looked up, the tested form may be a part, one chain of several): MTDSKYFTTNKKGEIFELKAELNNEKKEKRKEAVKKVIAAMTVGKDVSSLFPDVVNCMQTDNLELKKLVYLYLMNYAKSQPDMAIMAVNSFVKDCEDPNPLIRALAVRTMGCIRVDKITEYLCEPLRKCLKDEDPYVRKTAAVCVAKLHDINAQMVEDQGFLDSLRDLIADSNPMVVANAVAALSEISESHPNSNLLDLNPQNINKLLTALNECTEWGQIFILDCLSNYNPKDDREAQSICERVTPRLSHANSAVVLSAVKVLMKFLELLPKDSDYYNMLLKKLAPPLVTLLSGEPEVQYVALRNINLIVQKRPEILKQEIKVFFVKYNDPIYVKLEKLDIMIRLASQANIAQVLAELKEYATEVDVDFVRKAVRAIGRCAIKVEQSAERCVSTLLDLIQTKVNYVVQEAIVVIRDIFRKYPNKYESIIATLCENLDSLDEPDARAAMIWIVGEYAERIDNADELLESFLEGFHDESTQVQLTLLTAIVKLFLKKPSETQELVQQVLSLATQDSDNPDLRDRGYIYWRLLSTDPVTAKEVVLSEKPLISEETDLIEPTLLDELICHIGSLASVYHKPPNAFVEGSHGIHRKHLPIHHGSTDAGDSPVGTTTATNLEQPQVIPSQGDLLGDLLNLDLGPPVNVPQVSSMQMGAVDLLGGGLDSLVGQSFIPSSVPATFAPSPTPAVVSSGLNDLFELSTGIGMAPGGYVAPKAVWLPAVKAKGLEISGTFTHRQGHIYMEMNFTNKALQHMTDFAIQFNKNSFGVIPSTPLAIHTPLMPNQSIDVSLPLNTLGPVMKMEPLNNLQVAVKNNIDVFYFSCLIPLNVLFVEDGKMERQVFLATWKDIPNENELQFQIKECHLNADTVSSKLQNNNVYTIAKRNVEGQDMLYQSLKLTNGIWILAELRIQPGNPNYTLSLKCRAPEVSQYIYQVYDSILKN
Beta-adrenergic receptor kinase 1 (Homo sapiens), sequence (P25098 whole entry, looked up): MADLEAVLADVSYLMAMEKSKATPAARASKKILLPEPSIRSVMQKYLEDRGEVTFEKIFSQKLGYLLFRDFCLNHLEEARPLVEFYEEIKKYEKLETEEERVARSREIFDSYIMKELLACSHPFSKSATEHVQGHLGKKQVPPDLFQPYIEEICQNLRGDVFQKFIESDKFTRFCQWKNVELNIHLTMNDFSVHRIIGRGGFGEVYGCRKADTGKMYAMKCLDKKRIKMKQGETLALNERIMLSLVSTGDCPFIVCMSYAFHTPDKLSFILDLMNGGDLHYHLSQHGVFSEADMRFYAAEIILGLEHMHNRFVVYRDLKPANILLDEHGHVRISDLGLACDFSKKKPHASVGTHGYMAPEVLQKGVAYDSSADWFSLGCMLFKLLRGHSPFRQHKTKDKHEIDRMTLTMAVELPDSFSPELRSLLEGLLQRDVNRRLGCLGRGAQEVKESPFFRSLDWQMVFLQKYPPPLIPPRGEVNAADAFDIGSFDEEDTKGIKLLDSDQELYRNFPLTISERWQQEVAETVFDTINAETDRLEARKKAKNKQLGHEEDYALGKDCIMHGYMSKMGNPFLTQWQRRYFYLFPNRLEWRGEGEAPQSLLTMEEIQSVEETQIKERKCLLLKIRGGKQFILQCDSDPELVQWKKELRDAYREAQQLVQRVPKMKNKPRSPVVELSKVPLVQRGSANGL
Integrin beta-1 (Homo sapiens) + Integrin alpha-4 (Homo sapiens), sequence (P05556 whole entry, looked up): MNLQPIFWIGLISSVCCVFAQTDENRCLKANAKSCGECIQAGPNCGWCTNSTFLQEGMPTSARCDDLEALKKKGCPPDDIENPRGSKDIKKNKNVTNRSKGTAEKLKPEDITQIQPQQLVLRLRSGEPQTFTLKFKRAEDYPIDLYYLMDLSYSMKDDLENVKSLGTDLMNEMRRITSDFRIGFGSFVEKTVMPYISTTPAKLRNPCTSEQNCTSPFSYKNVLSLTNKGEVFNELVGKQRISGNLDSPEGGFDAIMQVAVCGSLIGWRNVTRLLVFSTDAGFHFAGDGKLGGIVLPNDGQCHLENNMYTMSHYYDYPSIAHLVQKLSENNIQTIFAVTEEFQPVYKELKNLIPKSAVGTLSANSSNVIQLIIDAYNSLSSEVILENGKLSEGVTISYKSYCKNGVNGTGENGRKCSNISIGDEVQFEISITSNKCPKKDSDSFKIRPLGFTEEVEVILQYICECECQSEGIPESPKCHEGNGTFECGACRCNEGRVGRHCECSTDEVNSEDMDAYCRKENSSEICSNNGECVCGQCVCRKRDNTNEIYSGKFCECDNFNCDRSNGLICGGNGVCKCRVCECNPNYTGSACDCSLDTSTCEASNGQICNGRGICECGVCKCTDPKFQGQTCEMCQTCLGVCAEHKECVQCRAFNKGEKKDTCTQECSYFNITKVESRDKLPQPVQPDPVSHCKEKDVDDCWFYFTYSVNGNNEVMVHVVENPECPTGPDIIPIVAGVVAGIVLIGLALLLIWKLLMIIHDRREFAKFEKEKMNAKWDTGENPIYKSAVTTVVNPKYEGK
Integrin beta-1 (Homo sapiens) + Integrin alpha-4 (Homo sapiens), sequence (P13612 whole entry, looked up): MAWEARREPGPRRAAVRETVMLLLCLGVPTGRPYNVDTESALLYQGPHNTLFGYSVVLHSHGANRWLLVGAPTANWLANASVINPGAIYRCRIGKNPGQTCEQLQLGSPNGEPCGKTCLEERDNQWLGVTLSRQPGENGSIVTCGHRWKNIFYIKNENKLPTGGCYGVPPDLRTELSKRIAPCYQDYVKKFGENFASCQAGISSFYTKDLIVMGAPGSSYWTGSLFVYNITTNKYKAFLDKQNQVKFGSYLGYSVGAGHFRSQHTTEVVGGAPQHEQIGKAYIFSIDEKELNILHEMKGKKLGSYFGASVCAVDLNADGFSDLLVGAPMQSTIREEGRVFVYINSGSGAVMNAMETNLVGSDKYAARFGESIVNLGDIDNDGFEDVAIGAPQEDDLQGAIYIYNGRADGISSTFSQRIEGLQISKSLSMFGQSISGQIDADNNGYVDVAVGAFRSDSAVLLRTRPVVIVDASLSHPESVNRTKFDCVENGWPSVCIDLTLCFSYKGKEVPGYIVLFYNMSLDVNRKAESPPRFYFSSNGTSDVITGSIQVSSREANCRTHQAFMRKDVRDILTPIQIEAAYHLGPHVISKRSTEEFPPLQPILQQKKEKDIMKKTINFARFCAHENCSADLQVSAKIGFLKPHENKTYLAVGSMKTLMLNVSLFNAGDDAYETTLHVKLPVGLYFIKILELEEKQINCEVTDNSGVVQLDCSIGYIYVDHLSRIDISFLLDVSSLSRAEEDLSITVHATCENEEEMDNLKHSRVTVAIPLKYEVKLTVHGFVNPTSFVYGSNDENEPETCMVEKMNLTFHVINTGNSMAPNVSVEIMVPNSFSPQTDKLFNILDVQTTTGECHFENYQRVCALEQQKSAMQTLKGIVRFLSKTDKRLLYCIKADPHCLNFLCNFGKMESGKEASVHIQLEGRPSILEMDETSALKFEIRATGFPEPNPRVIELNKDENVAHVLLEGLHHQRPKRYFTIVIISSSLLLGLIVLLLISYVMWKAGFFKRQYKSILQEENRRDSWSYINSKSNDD
ATP-binding cassette sub-family B member 6 (Homo sapiens), sequence (Q9NP58 whole entry, looked up): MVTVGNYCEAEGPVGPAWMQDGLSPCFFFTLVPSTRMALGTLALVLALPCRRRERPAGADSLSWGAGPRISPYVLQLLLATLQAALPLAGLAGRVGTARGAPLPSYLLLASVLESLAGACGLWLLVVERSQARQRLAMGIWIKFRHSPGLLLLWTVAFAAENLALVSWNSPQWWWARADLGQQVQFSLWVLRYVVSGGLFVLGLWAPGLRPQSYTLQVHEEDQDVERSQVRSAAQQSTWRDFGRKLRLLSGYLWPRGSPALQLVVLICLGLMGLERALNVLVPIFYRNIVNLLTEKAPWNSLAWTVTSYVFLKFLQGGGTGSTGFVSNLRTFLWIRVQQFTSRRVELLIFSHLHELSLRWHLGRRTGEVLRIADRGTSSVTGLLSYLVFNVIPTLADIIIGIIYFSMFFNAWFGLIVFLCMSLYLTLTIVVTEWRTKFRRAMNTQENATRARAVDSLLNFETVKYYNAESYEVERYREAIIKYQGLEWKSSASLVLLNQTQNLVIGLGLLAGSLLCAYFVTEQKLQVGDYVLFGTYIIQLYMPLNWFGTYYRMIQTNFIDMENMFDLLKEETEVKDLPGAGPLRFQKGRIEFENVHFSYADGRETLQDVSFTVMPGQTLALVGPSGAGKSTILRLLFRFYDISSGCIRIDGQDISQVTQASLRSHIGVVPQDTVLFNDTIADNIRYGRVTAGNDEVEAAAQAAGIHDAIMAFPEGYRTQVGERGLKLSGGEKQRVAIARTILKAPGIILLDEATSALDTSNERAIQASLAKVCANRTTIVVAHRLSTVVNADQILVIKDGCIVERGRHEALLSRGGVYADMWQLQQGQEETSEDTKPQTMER

O=C(O)C1Cc2ccccc2CN1S(=O)(=O)c1ccccc1 (stereo not drawn)
60.9%: double positive events [6]
inactive: percent of DMSO control GFP [1] 98.8% | GFP response vs DMSO [2] 104% | percent response of DMSO control [3] 92.9% | GFP response vs DMSO [4] 118% | GFP response, % of DMSO [5] 96.8% | vesicle binding response [6] 186% | inhibition [7] -12.7% | superoxide response (% of plate) [8] 107% | aptamer binding inhibition [9] 4% | response [10] -23.4% | inhibition [11] 1.65% | response [12] 1.38% | binding (% of control) [13] 104% | efflux inhibition (fraction of control) [14] -0.17 | inhibition [15] 9% | differentiation response [16] 2.4%

c1ccc2[nH]c(-c3cscn3)nc2c1
inactive: percent of DMSO control GFP [1] 97.6% | GFP response vs DMSO [2] 103% | percent response of DMSO control [3] 97.7% | GFP response vs DMSO [4] 123% | GFP response, % of DMSO [5] 111% | vesicle binding response [6] 174% | inhibition [7] 2.29% | superoxide response (% of plate) [8] 85.3% | aptamer binding inhibition [9] -2% | response [10] -32% | inhibition [11] 5.36% | response [12] 1.12% | binding (% of control) [13] 108% | efflux inhibition (fraction of control) [14] 0 | inhibition [15] 0% | differentiation response [16] -2.03%
58.6%: double positive events [6]

Cc1cc(C)cc(Nc2nc3c([nH]2)c(=O)n(C)c(=O)n3C)c1
63.9%: double positive events [6]
inactive: percent of DMSO control GFP [1] 102% | GFP response vs DMSO [2] 105% | percent response of DMSO control [3] 112% | GFP response vs DMSO [4] 103% | GFP response, % of DMSO [5] 105% | vesicle binding response [6] 212% | inhibition [7] 6.95% | superoxide response (% of plate) [8] 89.7% | aptamer binding inhibition [9] -6% | response [10] 6.07% | response [12] -8.26% | binding (% of control) [13] 102% | efflux inhibition (fraction of control) [14] -0.14 | inhibition [15] -9% | differentiation response [16] 10.1%
active: inhibition [11] 61%

COc1ccc(OC)c(NC2=C(Cl)C(=O)N(Cc3ccccc3)C2=O)c1
59.3%: double positive events [6]
inactive: percent of DMSO control GFP [1] 104% | GFP response vs DMSO [2] 105% | percent response of DMSO control [3] 103% | GFP response vs DMSO [4] 103% | GFP response, % of DMSO [5] 99.8% | vesicle binding response [6] 98% | inhibition [7] 4.27% | superoxide response (% of plate) [8] 99.4% | aptamer binding inhibition [9] 0% | response [10] 3% | inhibition [11] 5.66% | response [12] 2.16% | binding (% of control) [13] 107% | efflux inhibition (fraction of control) [14] -0.075 | inhibition [15] 0% | differentiation response [16] -11.9%

COc1ccc(C2c3c(n[nH]c3C)CC(C)(O)C2C(C)=O)cc1OC (stereo not drawn)
inactive: percent of DMSO control GFP [1] 87.3% | GFP response vs DMSO [2] 129% | percent response of DMSO control [3] 97.9% | GFP response vs DMSO [4] 76.5% | GFP response, % of DMSO [5] 90.3% | vesicle binding response [6] 58.4% | inhibition [7] 10.3% | superoxide response (% of plate) [8] 106% | aptamer binding inhibition [9] 4% | response [10] -2.94% | inhibition [11] -0.31% | response [12] 0.84% | binding (% of control) [13] 103% | efflux inhibition (fraction of control) [14] -0.13 | inhibition [15] 7% | differentiation response [16] 13.1%
67.8%: double positive events [6]

CC(=O)N[C@@H](CS)C(=O)O
inactive: percent of DMSO control GFP [1] 101% | GFP response vs DMSO [2] 111% | percent response of DMSO control [3] 95.8% | GFP response vs DMSO [4] 131% | GFP response, % of DMSO [5] 101% | vesicle binding response [6] 159% | inhibition [7] -3.16% | superoxide response (% of plate) [8] 89.1% | aptamer binding inhibition [9] 5% | response [10] 7.69% | inhibition [11] -18.7% | response [12] 0.13% | binding (% of control) [13] 104% | efflux inhibition (fraction of control) [14] -0.03 | inhibition [15] 19% | differentiation response [16] 7.2%
64.2%: double positive events [6]

O=C(N1CCCC1)C12CC3CC(C1)CC(C(=O)N1CCCC1)(C3)C2
59.6%: double positive events [6]
inactive: percent of DMSO control GFP [1] 99.5% | GFP response vs DMSO [2] 103% | percent response of DMSO control [3] 101% | GFP response vs DMSO [4] 124% | GFP response, % of DMSO [5] 101% | vesicle binding response [6] 219% | inhibition [7] 9.13% | superoxide response (% of plate) [8] 104% | aptamer binding inhibition [9] -1% | response [10] -2.88% | inhibition [11] -3.27% | response [12] 0.92% | binding (% of control) [13] 101% | efflux inhibition (fraction of control) [14] 0.15 | inhibition [15] 3% | differentiation response [16] -7.2%

O=C(O)c1ccccc1C(=O)OCCCCOC(=O)c1ccccc1C(=O)O
inactive: percent of DMSO control GFP [1] 104% | GFP response vs DMSO [2] 85.6% | percent response of DMSO control [3] 105% | GFP response vs DMSO [4] 82.2% | GFP response, % of DMSO [5] 98.6% | vesicle binding response [6] 1380% | inhibition [7] -0.45% | superoxide response (% of plate) [8] 88% | aptamer binding inhibition [9] 6% | response [10] -3.48% | inhibition [11] -4.07% | response [12] 1.28% | binding (% of control) [13] 92.7% | efflux inhibition (fraction of control) [14] 0.21 | inhibition [15] 2% | differentiation response [16] 4.15%
64.9%: double positive events [6]

Cn1c(=O)[nH]c(=O)c2c1nc(NCc1ccco1)n2CCCc1ccccc1
inactive: percent of DMSO control GFP [1] 101% | GFP response vs DMSO [2] 101% | percent response of DMSO control [3] 100% | GFP response vs DMSO [4] 90.1% | GFP response, % of DMSO [5] 105% | vesicle binding response [6] 36.6% | inhibition [7] -2.53% | superoxide response (% of plate) [8] 103% | aptamer binding inhibition [9] 5% | response [10] -5.62% | inhibition [11] 9.94% | response [12] 0.19% | binding (% of control) [13] 97.2% | efflux inhibition (fraction of control) [14] -0.07 | inhibition [15] -1% | differentiation response [16] -3.67%
62.6%: double positive events [6]
